In all, about 47,000 compounds went through this assay and about 140 (0.3%) were called active. Only a selection was taken, and actives are over-represented in it overall. Unmarked numbers belong to inactive results. Cut-off read from the data, not from the text of the source: active = inhibition above about 30%; inactive = the rest.
target: Ubiquitin carboxyl-terminal hydrolase 7 (Homo sapiens) (UniProt Q93009); assay: blocks human USP7 ubiquitin-rhodamine cleavage (AID 1645854); conditions: purified USP7, Ub-rhodamine cleavage fluorescence; at 20 µM; stronger effect = higher value
Sequence (Q93009 whole entry, looked up): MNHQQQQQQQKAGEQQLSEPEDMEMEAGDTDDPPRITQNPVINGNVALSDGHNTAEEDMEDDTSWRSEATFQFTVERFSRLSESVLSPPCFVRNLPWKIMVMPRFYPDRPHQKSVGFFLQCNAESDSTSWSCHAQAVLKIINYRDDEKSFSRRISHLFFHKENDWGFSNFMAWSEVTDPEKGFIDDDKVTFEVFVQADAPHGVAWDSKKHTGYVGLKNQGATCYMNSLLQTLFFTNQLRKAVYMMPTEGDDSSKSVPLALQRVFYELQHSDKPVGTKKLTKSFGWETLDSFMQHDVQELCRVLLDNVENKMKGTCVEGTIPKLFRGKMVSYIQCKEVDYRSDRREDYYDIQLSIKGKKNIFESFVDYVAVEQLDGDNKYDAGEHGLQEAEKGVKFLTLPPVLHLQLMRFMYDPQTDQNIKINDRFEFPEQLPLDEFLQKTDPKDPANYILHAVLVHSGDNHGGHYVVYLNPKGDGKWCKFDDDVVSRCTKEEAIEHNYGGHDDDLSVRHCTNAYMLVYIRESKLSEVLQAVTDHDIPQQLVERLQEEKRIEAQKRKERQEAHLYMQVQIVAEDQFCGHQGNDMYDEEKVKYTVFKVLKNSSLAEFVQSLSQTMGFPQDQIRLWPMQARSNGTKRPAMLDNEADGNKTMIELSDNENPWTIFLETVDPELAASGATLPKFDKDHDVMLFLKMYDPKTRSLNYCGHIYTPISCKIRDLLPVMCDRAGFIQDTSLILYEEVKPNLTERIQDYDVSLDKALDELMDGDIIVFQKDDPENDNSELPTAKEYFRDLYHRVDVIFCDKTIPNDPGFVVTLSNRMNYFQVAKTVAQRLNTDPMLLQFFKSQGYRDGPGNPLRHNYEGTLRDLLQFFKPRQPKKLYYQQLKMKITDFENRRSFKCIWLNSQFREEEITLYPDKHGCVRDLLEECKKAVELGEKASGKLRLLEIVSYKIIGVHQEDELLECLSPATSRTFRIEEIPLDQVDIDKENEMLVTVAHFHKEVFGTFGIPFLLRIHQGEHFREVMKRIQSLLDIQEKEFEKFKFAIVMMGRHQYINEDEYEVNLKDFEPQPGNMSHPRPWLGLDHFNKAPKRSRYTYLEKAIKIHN

Question: With `COC1=C(OC)C(=O)C(C)=C(C)C1=O` as the molecule, how does the inhibition read?
Answer: 3.62%

Question: `COc1ccc(CC(=O)N2CCCCC2c2ccc3c(=O)n(C)c(=O)n(C)c3n2)cc1` (centres undefined) was tested. Which inhibition did it give?
Answer: 0.092%

Question: For `O=S(=O)(c1cc(-c2noc(C3CC3)n2)cs1)N1CCc2ccccc21`, which inhibition is on record?
Answer: 7.51%

Question: Which inhibition does the source give for `O=C(Cc1ccccc1)Nc1ccc(-c2nc3cnccc3o2)c(O)c1` here?
Answer: 31.5% (active)

Question: With `COc1cccc(N2CCN(C(=O)Nc3ccc4c(c3)NC(=O)CO4)CC2)c1` as the molecule, how does the inhibition read?
Answer: 3.68%

Question: With `Cc1cc(C)nc(SCc2nnc(Nc3ccccc3)s2)n1` as the molecule, how does the inhibition read?
Answer: 0.95%

Question: Which inhibition does the source give for `Cc1nc(C2CCCN2C(=O)c2cccc3ncccc23)ncc1C(=O)N1CCOCC1` (centres undefined) here?
Answer: 1.41%

Question: Which inhibition does the source give for `CCC(=O)NC(=NCCc1c[nH]c2ccc(Cl)cc12)Nc1nc(C)cc(C)n1` here?
Answer: 6.43%

Question: Which inhibition does the source give for `Cn1c(=O)n(C2CCN(CCc3ccccc3)CC2)c2ncncc21` here?
Answer: 2.05%

Question: `CCc1ccccc1NC(=O)COc1nsnc1N1CCOCC1` was tested. Which inhibition did it give?
Answer: -0.647%

Question: Which inhibition does the source give for `Cc1ccccc1CNC(=O)CCc1nc2ccccc2c(=O)n1C` here?
Answer: -6.78%

Question: `COc1ccccc1CNc1ccc2c(cc1=O)[C@@H](NC(C)=O)CCc1cc(OC)c(OC)c(OC)c1-2` was tested. Which inhibition did it give?
Answer: -13.3%

Question: How did the inhibition turn out when `COCCN1C(=O)Cc2c(C)nc(C3(C)CCCN(c4ccnc(C)n4)C3)nc21` (centres undefined) was run?
Answer: -0.762%

Question: For `Cc1cccc(N2CCN(C(=O)c3nc4cccnc4n(C)c3=O)CC2)c1C`, which inhibition is on record?
Answer: -13.2%

Question: For `O=C(Nc1cc(C(F)(F)F)ccc1-n1cnc2ccccc21)c1ccc(S(=O)(=O)N2CCCCC2)cc1`, which inhibition is on record?
Answer: 12.8%

Question: Which inhibition does the source give for `CC1CCc2nc3ccccc3c(C(=O)OCC(=O)Nc3ccc4ccccc4c3)c2C1` (centres undefined) here?
Answer: -6.5%

Question: `CC(C)[C@H](Cn1nnc2ccccc21)NC(=O)c1ccc2c(c1)CCN2S(C)(=O)=O` was tested. Which inhibition did it give?
Answer: -1.02%

Question: For `Cn1c(SCc2ccc(Cl)cc2)nnc1-c1ccc2c(c1)OCCO2`, which inhibition is on record?
Answer: -49.5%

Question: How did the inhibition turn out when `CC(=O)NC(Cc1ccccc1F)C(=O)NC1CCN(C(=O)C2CC2)CC1` (centres undefined) was run?
Answer: 1.1%

Question: How did the inhibition turn out when `CSc1ncnc2c1sc1nc(-c3ccccc3)c3c(c12)CC(C)(C)OC3` was run?
Answer: 4.67%

Question: `O=C(c1nc(-c2ccc3cc[nH]c3c2)no1)N1CCN(c2nsc3ccccc23)CC1` was tested. Which inhibition did it give?
Answer: 2.44%

Question: For `Cc1cc(O)c2c(C)c(CC(=O)N3CCC[C@H]3C(=O)O)c(=O)oc2c1`, which inhibition is on record?
Answer: 0.928%

Question: With `Cn1nc(C(=O)N2CCOCC2)c2c1CN(Cc1cccnc1)CC2` as the molecule, how does the inhibition read?
Answer: -1.02%

Question: How did the inhibition turn out when `Cc1cc(CN2CCN(S(C)(=O)=O)CC(C(=O)N(C)C)C2)no1` (centres undefined) was run?
Answer: 0.0126%

Question: With `O=C(NCc1ccc2c(c1)OCO2)C1(c2ccc(Cl)cc2)CCCC1` as the molecule, how does the inhibition read?
Answer: -12.3%

Question: With `Cc1ccccc1CS(=O)(=O)Cc1ccc(C(=O)Nc2noc3ccccc23)o1` as the molecule, how does the inhibition read?
Answer: 2.52%

Question: How did the inhibition turn out when `CN(C)CCNC(=O)c1ccc2ccc(N(C)CC3CC3)n2c1` was run?
Answer: -3.23%

Question: With `CCCCCCSc1ncnc2c1sc1nc(-c3ccccc3)c3c(c12)CC(C)(C)OC3` as the molecule, how does the inhibition read?
Answer: 1.19%

Question: For `COc1cc(C)c(CN2CCC3(CC2)OCCc2cnc(C)nc23)cc1C`, which inhibition is on record?
Answer: -2.12%

Question: `COc1ccc(Cl)cc1NC(=O)C1CC(=O)NC(Nc2ccccc2)=N1` (centres undefined) was tested. Which inhibition did it give?
Answer: -1.4%

Question: `Cc1cc(C)n2nc(C(=O)N3CCCC(Cc4[nH]ncc4C)C3)cc2n1` (centres undefined) was tested. Which inhibition did it give?
Answer: -0.00929%

Question: How did the inhibition turn out when `CC(C)n1ncc2c(C(=O)NCc3ccccc3CN(C)C)cc(C3CC3)nc21` was run?
Answer: -0.227%

Question: For `CCOc1ccccc1C1C2=C(CC(C)(C)CC2=O)Nc2ccccc2N1C(=O)c1ccccc1` (centres undefined), which inhibition is on record?
Answer: -4.8%

Question: For `Cc1nnc(-c2cnn(C)c2N)n1CC1CCCO1` (centres undefined), which inhibition is on record?
Answer: -0.964%

Question: How did the inhibition turn out when `COc1ccc(Cn2c(=O)[nH]c3cc(C(=O)N4CCC(C(N)=O)CC4)ccc3c2=O)cc1` was run?
Answer: -1.91%

Question: With `CC1(C)CCc2c(cc(OCC(=O)NCC(=O)O)c3c4c(c(=O)oc23)CCC4)O1` as the molecule, how does the inhibition read?
Answer: 8.33%

Question: For `O=C(Nc1ccc(F)cc1F)c1csc2c1CCCCC2`, which inhibition is on record?
Answer: 3.29%

Question: How did the inhibition turn out when `O=C(Nc1nc2ccc(S(=O)(=O)N3CCOCC3)cc2s1)c1cc2ccccc2oc1=O` was run?
Answer: 0.00877%

Question: How did the inhibition turn out when `c1cnc(N2CCC3(CCN(Cc4ccc5c(c4)OCO5)CC3)C2)nc1` was run?
Answer: 6.59%

Question: `Cc1ccc(-c2cc(=O)oc(-c3ccc(Br)cc3)n2)cc1` was tested. Which inhibition did it give?
Answer: 4.33%

Question: How did the inhibition turn out when `CCc1ccc(-n2c(=O)c3ccccc3n(CC(=O)NCCC3=CCCCC3)c2=O)cc1` was run?
Answer: 8.71%

Question: How did the inhibition turn out when `Cc1cccc(CNC(=O)c2ccc3c(c2)NC(=O)C2CCC(=O)N32)c1` (centres undefined) was run?
Answer: 1.1%

Question: `COc1cc2c(cc1OC)-c1cc(NCc3ccccc3)nc(=O)n1CC2` was tested. Which inhibition did it give?
Answer: -10.1%

Question: `O=C(Cc1ccccc1)N1CCN(c2cc(C(F)(F)F)nc3ccccc23)CC1` was tested. Which inhibition did it give?
Answer: 6.33%

Question: With `COc1ccccc1CNC(=O)c1nc(N2CCSCC2)c2cn(C)nc2n1` as the molecule, how does the inhibition read?
Answer: -2.16%

Question: With `CN(C)CCNC(=O)c1ccc2c(c1)nc1n2CCN(C2CCCCC2)C1=O` as the molecule, how does the inhibition read?
Answer: -3.11%

Question: How did the inhibition turn out when `COc1ccc(C2C3CCCCC3(O)CCN2C(=O)/C=C/c2cc(OC)c(OC)c(OC)c2)c(OC)c1` (centres undefined) was run?
Answer: 2.72%

Question: How did the inhibition turn out when `OCCN1CCN(CC(O)COCCOc2ccc(Cl)cc2)CC1` (centres undefined) was run?
Answer: 6.76%

Question: Which inhibition does the source give for `O=C(COc1ccccc1-c1nnc(-c2ccccc2)o1)Nc1cc(F)ccc1F` here?
Answer: 5.06%

Question: `O=C(CN1CCCCC1)N[C@@H]1C[C@H]2Oc3ccccc3N[C@H]2[C@@H]1O` was tested. Which inhibition did it give?
Answer: 3.93%

Question: For `Cc1ccccc1COC(=O)C1CCN(C2=NS(=O)(=O)c3ccccc32)CC1`, which inhibition is on record?
Answer: -0.994%

Question: Which inhibition does the source give for `CCOc1ccc(NC(=O)Cn2c(=O)n(CCC(=O)N3CCc4ccccc4C3)c(=O)c3ccccc32)cc1` here?
Answer: 3.17%

Question: `CN(C(=O)Cn1c(=O)n(CCCC(=O)N2CCc3ccccc3C2)c(=O)c2ccccc21)C1CCCCC1` was tested. Which inhibition did it give?
Answer: -62.2%

Question: Which inhibition does the source give for `Cc1cccc(NC(=O)CCc2nnc3ccc(NCc4ccc5c(c4)OCO5)nn23)n1` here?
Answer: -2.6%

Question: `O=C(Nc1ccc(-c2nc3cnccc3o2)c(O)c1)c1ccc(-c2ccccc2)cc1` was tested. Which inhibition did it give?
Answer: 5.05%

Question: Which inhibition does the source give for `Cc1cc2nc(N3CCOCC3)n(CC(=O)Nc3ccccc3F)c(=O)c2n1C` here?
Answer: -0.476%

Question: Which inhibition does the source give for `Cc1ccc(C)c(N(C)C(=O)c2cccc3c2SCCC3=O)c1` here?
Answer: -2.51%

Question: How did the inhibition turn out when `CC(=O)N1CCCn2c(nc(CNC(=O)c3cnn(C)c3)cc2=O)C1` was run?
Answer: 6.8%

Question: Which inhibition does the source give for `CC1CCC(NC(=O)C2(C)Cc3ccccc3C(=O)N2Cc2ccccc2)CC1` (centres undefined) here?
Answer: -18.1%

Question: For `NC(=O)c1c(NC(=O)c2ccccc2Oc2ccccc2)sc2c1CCN(Cc1ccccc1)C2`, which inhibition is on record?
Answer: -143%

Question: Which inhibition does the source give for `C=C1Nc2ccccc2C(=O)N1c1cccc(NC(=O)c2ccc(F)cc2)c1` here?
Answer: 1.49%

Question: How did the inhibition turn out when `O=C1[C@H]2Cc3c([nH]c4ccccc34)CN2C(=O)CN1CC(O)c1ccccc1` (some centres undefined) was run?
Answer: -145%

Question: Which inhibition does the source give for `COc1cccc(-n2nnc(-c3nnc(-c4ccccc4)o3)c2C)c1` here?
Answer: -29.9%

Question: How did the inhibition turn out when `Cc1c(S(=O)(=O)N2CCCC2)cc(C(=O)Nc2ccccc2F)n1C` was run?
Answer: 1.4%
